# According to PubChem BioAssay AID1948 (National Center for Advancing Translational Sciences (NCATS), 2009):
# The whole screen tested about 110,000 compounds, of which about 20 (0.02%) were called active. Inconclusive results (about 2%) are left out. The call rests on the fitted dose curve; in most records, active means well fitted activation curve with a large enough effect; inconclusive means small, poorly fitted or top-dose-only effect; inactive means no such curve, though single readings can be large or run the other way. Shown is part of a subset that was picked to be rich in actives.
# Assay: qHTS Assay for Compounds that Induce Erasure of Genomic Imprints;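 on activity change, positive = activation: 0% = negative control wells on the plate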
# Settings: mouse ES Peg3-LacZ reporter, beta-gal luminescence, 40 h; series mostly up to 10.9 µM; activity change, positive = activation: at the top concentration
# Source text: qHTS Assay for Compounds that Induce Erasure of Genomic Imprints NIH Chemical Genomics Center [NCGC] NIH Molecular Libraries Screening Centers Network [MLSCN] Assay Submitter (PI): JEFFRIES, SEAN, NCGC, University of Cambridge NCGC Peg3 Imprinting Assay Overview Genomic imprinting is the epigenetic process whereby genes are expressed in a parent of origin fashion. […] Unlike some forms of epigenetic silencing that can be overcome by overexpression of transcription factors, genomic imprinting stably represses the expression of one allele despite potentially high levels of expression from the other allele. […] During mouse embryonic day 11.5 imprints are erased in PGCs so that sex specific imprints can be reestablished during gametogenesis. Embryonic germ (EG) cells can be derived from developing PGCs at embryonic day 11.5 and these cells often lack genomic imprints. […] Embryonic stem (ES) cells are a cell type similar to EG cells in phenotype and transcriptional profile, yet ES cells maintain genomic imprints. This similarity between ES and EG cells prompted us to use ES cells to look for factors which could induce imprint erasure. To investigate the stability of genomic imprinting, ES cells were derived from mice with an insertion of a LacZ-Neomycin reporter construct in the Peg3 locus. Peg3 is an imprinted locus where gene expression is restricted to the paternal allele. […] Using LacZ expression we are able to monitor the state of the Peg3 imprint. In order to dissect the mechanisms involved in imprint erasure using a forward chemical genetics approach we developed a cell based phenotype assay using an endogenous silence imprinted locus. This assay utilizes maternally inherited Peg3LacZ-Neo ES cells by monitoring the LacZ expression from the normally silent Peg3 allele. To facilitate screening, high-density feeder-free ES cell culture has been optimized so that ES cells can be grown in 1536 for over four days without feeding or washes. The assay uses a luminescence based read out for LacZ activity and is a homogenous assay optimal for HTS.
# NCGC Peg3 Imprinting Assay Protocol Summary ES cell lines were derived from blastocysts taken from Peg3LacZ-Neo x129 matings. Lines were sexed and genotyped for the Peg3LacZ-Neo allele. Female cells carrying the reporter allele were used in this study. Cells were derived on a layer of mouse embryonic fibroblasts and passaged multiple times before switching to feeder free culture. Cells were maintained feeder free on gelatin coated dishes in DMEM/F12 media supplemented with 15% FBS, 2mM L-glutamine, 100 units/ml penicillin, 100ug/ml streptomycin, 0.1mM MEM nonessential amino acids, 1mM sodium pyruvate, 0.1% sodium bicarbonate, 0.1mM 2-Mercaptoethanol, and 400 units/ml leukemia inhibitory factor (LIF) at 37C with 5% CO2. The assay was performed in 1536-well format. A single luminescence read was taken at the end of the assay and the data was normalized by plate to internal negative controls. Maximum efficacy and AC50 values were calculated from dose-response data using the standard Hill equation. 1536 well plates were filled with 0.5ul of 0.1% gelatin per well, spun down and incubated for at least 30 min at 37C. The ES cells were then trypsini Peg3 1536-well assay protocol: (1)Plate 0.5ul/well 0.1% gelatin in white tissue culture treated 1536-well plates, spin and incubate at 37C for at least 30 min. (2)Add 5ul/well (300 cells) of ES cell suspension from freshly trypsinized cells and incubate at 37C, 5% CO2 for 40 hours. (3)Add 5ul/well of freshly prepared BetaGlo solution and incubate at room temperature for 5 minutes. (4)Read luminescence on the ViewLux plate reader. Keywords Genomic Imprinting, Germ Cells, Embryonic Stem Cell, DNA Methylation, Peg3, qHTS, NIH roadmap, NCGC
# Potency means the concentration at half of the fitted maximal effect.
Compound,"activity change, positive = activation",Potency
Cc1ccc(OCCSc2nc(C)c(Cc3ccccc3)c(=O)[nH]2)cc1,-7.4% (inactive),
CC(=O)Nc1ccc(S(=O)(=O)NCC2CCC(C(=O)NCCc3ccccc3)CC2)cc1 (configuration not stated),-11% (inactive),
CC1CN(C(=O)N2CCC(C(=O)NCc3cccs3)CC2)c2ccccc2O1 (configuration not stated),-8.54% (inactive),
O=C(NCCc1ccc(Cl)cc1)c1ccc2c(c1)N(Cc1ccc(F)cc1)C(=O)CS2,-20.3% (inactive),
CCCOc1ccc(NC(=O)CC2C(=O)N(c3ccccc3)C(=O)N2Cc2ccco2)cc1 (configuration not stated),14.7% (inactive),
CCCNc1ncnc2c1c(-c1ccccc1)cn2-c1ccc(OCC)cc1,-20.1% (inactive),
Cc1cccc(C(C)C)c1NC(=O)C(NS(=O)(=O)c1cccc2nsnc12)c1ccccc1 (configuration not stated),-5.37% (inactive),
CCOC(=O)C1CCCN(C(=O)c2ccc3c(c2)sc2nc(-c4ccc(CC)cc4)cn23)C1 (configuration not stated),-15.9% (inactive),
CSc1nc(=O)c2c(n1C)NC(=O)CC2c1ccccc1OC(C)C (configuration not stated),-5.06% (inactive),
Cc1nc2cnc(Nc3ccccc3)nc2n(C[C@H]2CCCO2)c1=O,-2.6% [at 60.7 µM] (inactive),
COc1ccc(NC(=O)C(=O)NCc2ccco2)cc1,-6.52% (inactive),
CCSc1nnc2c(n1)OC(c1ccc(OCC(=O)O)cc1)Nc1ccccc1-2 (configuration not stated),-3.64% (inactive),
COc1ccccc1NC(=O)c1cc(C2CC2)nc2c1c(C)nn2-c1ccc(C)cc1,-7.45% (inactive),
Cc1cc(C)c(-c2n[nH]c3c2C(c2ccccc2F)N(CCO)C3=O)c(O)c1 (configuration not stated),-12.1% (inactive),
COc1cccc(-c2nc(S(=O)(=O)c3ccc(C)cc3)c(NCc3ccccc3)o2)c1,4.59% (inactive),
Cc1ccn2c(Nc3ccc4c(c3)OCCO4)c(-c3ccc(C)s3)nc2c1,-21.3% (inactive),
CCC(=O)Nc1cccc(-c2nc3cc(C)ccc3o2)c1,-34% (inactive),
O=c1cnc2cnc(Nc3ccccc3)nc2n1Cc1ccc(F)cc1,-5.91% [at 60.7 µM] (inactive),
Cn1nnnc1SCCCNCc1cccc(OCc2ccc(Cl)cc2)c1,-17.5% (inactive),
O=C(Nc1ccc(F)cc1F)c1cnn(-c2ccc(F)cc2)c1-n1cccc1,4.84% (inactive),
Cc1ccc(S(=O)(=O)N2CCC(Oc3ccc(-n4cnnn4)cc3)CC2)cc1,-8.14% (inactive),

Compound,"activity change, positive = activation",Potency
Cc1nc2cnc(Nc3ccccc3)nc2n(Cc2ccc(F)cc2)c1=O,,3.16 µM (active)
Cc1cccc(NC(=O)c2cc(S(=O)(=O)N3CCC4(CC3)OCCO4)ccc2F)c1,-21% (inactive),
COc1ccccc1CNC(=O)NCc1noc2ccc(C)cc12,-12.8% (inactive),
COC(=O)c1ccccc1NC(=O)c1ccc2c(=O)n3c(nc2c1)CCCCC3,-6.07% (inactive),
Cc1ccccc1NC(=O)Cn1c(=O)n(CCCCC(=O)NCc2ccccc2Cl)c(=O)c2ccccc21,-1.68% (inactive),
COc1ccc(Cn2cc(C(=O)c3ccc(C)cc3)c(=O)c3cc(OC)c(OC)cc32)cc1,-10.5% (inactive),
CCCCNC(=O)CSc1nc2cc3c(cc2c(=O)n1CCCCCC(=O)NCc1ccc2c(c1)OCO2)OCO3,-3.01% (inactive),
Cc1ccc(C)c(N2CCN(C(c3ccccc3)c3nnc(-c4ccccc4)o3)CC2)c1 (configuration not stated),-8.5% (inactive),
CC(C)S(=O)(=O)c1oc(-c2ccc(F)cc2)nc1S(=O)(=O)c1ccc(F)cc1,-38.1% (inactive),
Cc1nn(-c2ccc(N3CCCCC3)nn2)c(C)c1CCC(=O)NCc1ccc(F)cc1,-10.3% (inactive),
Cc1c(Cl)cccc1NC(=O)CCS(=O)(=O)c1ccc2c(c1)oc(=O)n2C,-2.77% (inactive),
Cc1nnc(C)n1-c1ccc(C(=O)Nc2cccc(Br)c2)cc1,-11.1% (inactive),
Cc1ccc(CN2C(=O)SC(Nc3ccccc3)C2=O)cc1 (configuration not stated),3.26% (inactive),
Cc1c(CNC2CCCCC2)c(C(=O)O)c(C)n1Cc1cccc(Cl)c1,-11% (inactive),
COc1ccc(CNC(=O)c2cc3c(=O)[nH]c4ccccc4c3s2)cc1,14.7% (inactive),
CC1CCCCN1S(=O)(=O)c1ccc(F)c(C(=O)Nc2ccccc2C(F)(F)F)c1 (configuration not stated),15.3% (inactive),
Cc1ccc(CN(C(=O)c2ccccc2[N+](=O)[O-])c2ccccn2)cc1,-12.4% (inactive),
COc1cccc(Cn2c(CNS(=O)(=O)c3ccc(Cl)s3)nc3cccnc32)c1,5.91% (inactive),
CCOc1ccc(C2C(=O)N(C3CCCCC3)CC(=O)N2CCC2=CCCCC2)cc1OC (configuration not stated),6.2% (inactive),
CCCCN(C)c1nnc(NC(=O)Nc2ccc(Br)c(C)c2)s1,-3.91% (inactive),
Cc1ccccc1CNC(=O)CCc1cn(Cc2ccccc2C)c2ccccc12,-11.9% (inactive),

Compound,"activity change, positive = activation",Potency
Cc1nc2ccn(Cc3cccnc3)c(=O)c2cc1C(=O)N1CCN(c2ccccc2F)CC1,-12.9% (inactive),
Cc1ccc(C(=O)COC(=O)C(Cc2c[nH]c3ccccc23)NC(=O)c2ccc(Br)cc2)cc1 (configuration not stated),-23.6% (inactive),
CCc1cnc2c(c1SCC(=O)N1CCC(C)CC1)c(=O)n(C)c(=O)n2C,9.05% (inactive),
CCN(CCCNC(=O)c1cc2c(=O)n(CC)c3ccccc3c2s1)Cc1ccccc1,-11.1% (inactive),
O=C(O)c1ccc2c(c1)N(Cc1ccc(F)cc1)C(=O)c1ccccc1S2=O (configuration not stated),-14.8% (inactive),
CCOc1ccccc1NC(=O)CCn1cnnn1,-3.05% (inactive),
CCOc1cc(-c2nnc(SCC(=O)NC3CCCC3)nc2-c2ccc(OC)c(OCC)c2)ccc1OC,-9.78% (inactive),
CCOC(=O)c1ccc(-c2ccc(/C=C(\C#N)C(=O)Nc3ccc(OCC)cc3)o2)cc1,-9.53% (inactive),
O=C(CSc1nc(=O)n(Cc2cccnc2)c2c1CCC2)Nc1ccc(F)cc1F,19.5% (inactive),
CCOc1ccc(N(CC)S(=O)(=O)N2CCCC(C(=O)Nc3ccc(C(C)=O)cc3)C2)cc1 (configuration not stated),-20.5% (inactive),
COc1cc(OC)c(NC(=O)c2nc(-c3ccncc3)no2)cc1Cl,1.79% (inactive),
Cc1csc2nc(COC(=O)c3ccc(NC(=O)COc4ccccc4F)cc3)cc(=O)n12,-15.4% (inactive),
COc1cccc(CNCCSc2nnnn2C)c1OCc1ccccc1Cl,-19.5% (inactive),
Cc1c(NC(=O)C(C)(C)C)cccc1-c1nc2ccccc2s1,-11.3% (inactive),
Cc1ccc(-n2nc(CO)c(C(=O)NCCc3ccccc3)n2)cc1,-11.8% (inactive),
COc1ccccc1Nc1cc(C(=O)NCCCN(C)C2CCCCC2)c2ccccc2n1,21% (inactive),
CC(=O)[C@H](C(c1ccccc1)N1CCOCC1)N1CCOCC1 (some centres not stated),-10.7% (inactive),
CCc1nonc1NC(=O)c1oc2ccc(Cl)cc2c1C,-14.9% (inactive),
Cc1c(-c2nsc(NC(=O)c3cccc(Cl)c3)n2)nnn1-c1ccccc1C(F)(F)F,11.8% (inactive),
Cc1ccc(OCC(=O)Nc2ccc(Cl)c(-c3nc4ccccc4[nH]3)c2)cc1C,-9.61% (inactive),
